According to article PMC4601081:

Molecular target: 26S proteasome regulatory subunit RPN5 (UniProt Q12250)
Experiment: cross-link between two proteins; cross-linking mass spectrometry

Chain of 26S proteasome regulatory subunit RPN5 (Q12250 whole entry): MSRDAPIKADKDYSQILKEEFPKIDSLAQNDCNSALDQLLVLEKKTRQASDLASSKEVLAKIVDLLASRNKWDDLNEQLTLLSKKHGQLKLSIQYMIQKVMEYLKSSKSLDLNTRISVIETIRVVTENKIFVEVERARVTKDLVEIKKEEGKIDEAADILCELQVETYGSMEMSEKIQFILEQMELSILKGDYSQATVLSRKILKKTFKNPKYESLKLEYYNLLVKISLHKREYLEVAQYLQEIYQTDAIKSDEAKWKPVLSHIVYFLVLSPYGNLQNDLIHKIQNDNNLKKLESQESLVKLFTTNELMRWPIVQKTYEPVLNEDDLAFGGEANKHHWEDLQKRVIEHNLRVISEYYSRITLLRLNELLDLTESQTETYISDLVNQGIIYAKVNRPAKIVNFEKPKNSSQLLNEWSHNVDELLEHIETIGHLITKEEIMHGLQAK

Listed as a hit, yes:
Ubiquitin C-terminal hydrolase RPN11, P43588
26S proteasome regulatory subunit RPN7, Q06103
26S proteasome regulatory subunit RPN9, Q04062
26S proteasome regulatory subunit RPN8, Q08723

Molecular target: 26S proteasome regulatory subunit RPN6 (UniProt Q12377)
Experiment: as above

Chain of 26S proteasome regulatory subunit RPN6 (Q12377 whole entry): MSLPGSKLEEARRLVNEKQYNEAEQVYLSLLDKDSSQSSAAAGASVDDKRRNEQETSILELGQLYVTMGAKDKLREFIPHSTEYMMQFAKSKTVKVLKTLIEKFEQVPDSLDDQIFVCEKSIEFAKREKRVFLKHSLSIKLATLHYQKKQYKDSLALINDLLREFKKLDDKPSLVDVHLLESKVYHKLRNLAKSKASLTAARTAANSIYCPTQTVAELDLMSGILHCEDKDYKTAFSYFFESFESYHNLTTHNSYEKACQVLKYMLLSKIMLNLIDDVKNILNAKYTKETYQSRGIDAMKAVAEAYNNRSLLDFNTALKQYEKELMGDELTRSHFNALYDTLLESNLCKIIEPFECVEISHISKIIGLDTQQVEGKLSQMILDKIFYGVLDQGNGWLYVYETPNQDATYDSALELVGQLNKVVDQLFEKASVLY

Listed as a hit, yes:
Ubiquitin C-terminal hydrolase RPN11, P43588
26S proteasome regulatory subunit RPN7, Q06103
26S proteasome regulatory subunit RPN8, Q08723
26S proteasome regulatory subunit RPN5, Q12250

Molecular target: 26S proteasome regulatory subunit RPN8 (UniProt Q08723)
Sequence (Q08723 whole entry): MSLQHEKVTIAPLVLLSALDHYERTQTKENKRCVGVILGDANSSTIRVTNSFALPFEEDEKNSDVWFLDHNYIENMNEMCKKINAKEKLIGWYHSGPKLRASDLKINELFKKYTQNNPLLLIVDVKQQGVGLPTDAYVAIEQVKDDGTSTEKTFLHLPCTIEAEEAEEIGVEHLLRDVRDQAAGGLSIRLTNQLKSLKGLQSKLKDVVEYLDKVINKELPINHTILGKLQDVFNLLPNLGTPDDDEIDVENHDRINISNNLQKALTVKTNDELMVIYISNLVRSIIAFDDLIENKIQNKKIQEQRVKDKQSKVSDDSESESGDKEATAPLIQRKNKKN
Experiment: as above

Listed as a hit, yes:
26S proteasome regulatory subunit RPN7, Q06103
26S proteasome regulatory subunit RPN9, Q04062
26S proteasome regulatory subunit RPN3, P40016
26S proteasome complex subunit SEM1, O94742
